About 79,000 compounds went through this panel and 15% of them were active in at least one assay; those are over-represented in the sample as a whole. Values without a mark were called inactive. The source made the active and inactive calls. Rule as the data show it: active = growth inhibition above about 70%; inactive = the rest.
Legend:
[1] = NCI Yeast Anticancer Drug Screen. Data for the rad50 strain (AID 155);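 also: 0% = growth of vehicle-only cultures of the same strain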; conditions: S. cerevisiae rad50 strain growth inhibition; at 50.0 µM; hits give high values
Outline: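 Relative growth inhibition (compound vs vehicle) was measured in yeast with a defined repair-gene alteration.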

[2] = NCI Yeast Anticancer Drug Screen. Data for the mec2-1 strain (AID 157); conditions: S. cerevisiae mec2-1 strain, at 50.0 µM, hits give high values
Outline: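 Test agents were screened against the mec2-1 yeast strain, with defined DNA repair or cell cycle alteration. Growth was scored as inhibition against vehicle-only controls.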

[3] = NCI Yeast Anticancer Drug Screen. Data for the sgs1 mgt1 strain (AID 161);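 also: 0% = growth of cultures given vehicle only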; conditions: S. cerevisiae sgs1 mgt1 strain, at 50.0 µM, hits give high values
Outline: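 Inhibition of yeast growth, normalised to vehicle-treated controls, is reported for a strain bearing genetic alterations in DNA damage repair.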

[4] = NCI Yeast Anticancer Drug Screen. Data for the cln2 rad14 strain (AID 165);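 also: 0% = growth equal to vehicle treated cultures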; conditions: S. cerevisiae cln2 rad14 strain, at 50.0 µM, hits give high values
Outline: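 Growth of compound-exposed yeast (cln2 rad14 genotype) measured and expressed as inhibition relative to vehicle.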

[5] = NCI Yeast Anticancer Drug Screen. Data for the bub3 strain (AID 167); conditions: S. cerevisiae bub3 mutant strain, at 50.0 µM, hits give high values
Outline: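 Screening used yeast with an engineered genetic alteration affecting cell cycle control. Compound-exposed cultures were compared with vehicle cultures, and reduced growth was taken as inhibition.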

[6] = NCI Yeast Anticancer Drug Screen. Data for the mlh1 rad18 strain (AID 175); conditions: S. cerevisiae mlh1 rad18 strain growth inhibition; at 50.0 µM; hits give high values
Outline: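 In this whole-cell yeast screen, a strain with altered DNA damage repair is challenged with compound, and its growth is measured against matched vehicle-treated controls.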

SMILES | growth inhibition [1] | growth inhibition [2] | growth inhibition [3] | growth inhibition [4] | growth inhibition [5] | growth inhibition [6]
N#C/C1=C(\C#N)CCC2(C#N)C3C=CC(O3)C2(C#N)CC1 (stereo unspecified) | 14.9% | 12.6% | -0.65% | 13.3% | 8.45% | 23.1%
CCN(CC)CCC(=O)c1ccc(Oc2ccc(Cl)cc2)cc1 | 96.8% (active) | 83.8% (active) | 99% (active) | 80.2% (active) | 98.9% (active) | 99.2% (active)
CCSC1OC(C(COC(C)=O)OC(C)=O)C(OC(C)=O)C1NC(=O)OCc1ccccc1 (stereo unspecified) | -0.05% | 5.75% | -4.5% | 7.2% | 1% | -18.1%
Nc1nc(N)nc(C2C=CCCC2)n1 (stereo unspecified) | -19.6% | 1.85% | -13% | -32.6% | -11.4% | -18.1%
O=C(Nc1ccc(S(=O)(=O)N2CCCCC2)cc1)OC1CCCC1 | 3.85% | 14.7% | 1.15% | 18.9% | 14.8% | -12.6%
CCCCCCCCCCCCOC1C(COCCN2CCCCC2)OC2OC(C)(C)OC21 (stereo unspecified) | 92.6% (active) | 93.4% (active) | 89.7% (active) | 90% (active) | 88% (active) | 90.2% (active)
Cc1c(Cl)cc([N+](=O)[O-])cc1Cl | -13.2% | 13.7% | -11.8% | 17.1% | -3.45% | 5.25%
O=C(Cl)C1C2C=CC(C2)C1C(=O)Cl (stereo unspecified) | 3.1% | -20.4% | -2.35% | -9.15% | 15.6% | 2.55%
CCC12C[N+]3([O-])CCc4c([nH]c5ccccc45)C(C(=O)OC)(c4cc5c(cc4OC)N(C)C4C(O)(C(=O)OC)C(OC(C)=O)C6(CC)C=CCN7CCC54C76)CC(C3)C1O2 (stereo unspecified) | -8.15% | -24.1% | -14% | -9.8% | -2.2% | -31.7%
Fc1c(F)c(F)c(CSc2nc3ccccc3[nH]2)c(F)c1F | -42% | -20.1% | -26.7% | -7.35% | 0.35% | -16.7%
Cc1ccc(N2C(=O)CS/C2=C(\C#N)c2nc3ccccc3[nH]2)cc1 | -78.5% | -62% | -66.1% | -57.9% | -76.8% | -40.2%
O=S(=O)(O)c1cc(S(=O)(=O)O)c2c(Nc3ccnc4ccccc34)ccc(S(=O)(=O)O)c2c1 | -8.25% | -1.3% | -19.2% | 3.6% | -8.45% | 13.8%
COc1ccc2c(c1CCl)C(=O)OC2 | 13.6% | -9.1% | -2.05% | -20.6% | 12.2% | -1.05%
NC12CCC(CC1)C2 | -14.3% | 13.3% | -14.1% | -6.25% | -10.4% | -4.8%
O=C(NNC1=NCCCN1)c1ccco1 | 2.1% | -0.75% | 9.25% | -22.2% | 7.5% | -3.85%
CSc1nsc(SC)c1C(N)=O | -0.25% | -17.6% | 15.3% | 12.5% | 16.2% | -0.85%
OCC1C2C=CC(C3C=CC32)C1CO (stereo unspecified) | 8.4% | -9.8% | -5.7% | -89.7% | -1.6% | 4.25%
Clc1cc(Cl)cc(C=NC23CC4CC(CC(C4)C2)C3)c1 | -13.8% | -31.2% | -40.5% | -20% | -24.4% | -11%
Cn1c(C(F)(F)F)nc2nc(Cl)c(Cl)nc21 | 16.6% | 0.05% | 20.7% | 21.2% | -32% | 46%
O=S(=O)(O)c1cccc(/C(=N\Nc2ccccn2)c2ccccn2)c1 | 44% | 25.9% | 59.8% | 40.5% | 51.5% | 45.4%
CC1=C2CCCCC2(C)C=C(C(=O)O)C1=O (stereo unspecified) | 22.2% | 50.5% | 18.8% | 34.6% | 12.2% | 23.4%

SMILES | growth inhibition [1] | growth inhibition [2] | growth inhibition [3] | growth inhibition [4] | growth inhibition [5] | growth inhibition [6]
CC(C)(C)c1ccc(Oc2nc(Oc3ccc(C(C)(C)C)cc3)nc(Oc3ccc(C(C)(C)C)cc3)n2)cc1 | 19.6% | 10.8% | 10.6% | 3.8% | -1.85% | 11.2%
Clc1ccc2c(c1)nc(-c1ccccn1)n2CCc1ccncc1 | 3.75% | 0.05% | 2.4% | -16.4% | -13.4% | 13.8%
NC(=O)/C(N=Nc1ccccc1)=N\Nc1ccccc1 | 94.2% (active) | 94.8% (active) | 94.8% (active) | 73.2% (active) | 95.5% (active) | 94.8% (active)
CCC[C@@H]1C[C@@H](OC(=S)SC)C[C@H]2CCC(=O)N12 | -3.1% | -9.6% | -7.85% | -4.9% | 44.9% | -16.6%
CCN1CCCC(Nc2nc(Nc3cc(Cl)cc(Cl)c3)nc3ccc(Cl)cc23)C1 (stereo unspecified) | 97.3% (active) | 97.1% (active) | 97.5% (active) | 95.5% (active) | 96.8% (active) | 95.8% (active)
OC1c2ccccc2OC2(N3CCCC3)CCCCC12 (stereo unspecified) | -5.6% | -29.9% | -13.2% | -15.7% | -26.4% | 1.2%
CSc1c(C(=O)Nc2ccc(C)cc2)c(N)nn1-c1ccccc1 | 20.8% | -12.3% | 20.4% | 12.8% | 4.35% | 2.7%
CCOC(=O)/N=[N+](\[O-])c1ccccc1 | 64.5% | 46.9% | 57.6% | 11.9% | 41.5% | 86.8% (active)
COC(=O)c1c(C)cc(OC(=O)c2c(C)cc(OC)c(C)c2OC)c(C)c1O | 14.6% | 3.5% | -2.15% | 10.4% | -0.65% | 4.65%
CC1([N+](=O)[O-])COC2(CCCC2)OC1 | 26.4% | 12.2% | 4.75% | -21.8% | -12.9% | 33.6%
CCOC(=O)C1=CNC(C(=O)OCC)C1c1cccn1-c1ccc(Cl)cc1[N+](=O)[O-] (stereo unspecified) | 8.6% | 16.8% | 10.8% | 29% | 3.8% | 40.8%
O=c1nc(N2CCCCCCC2)ccn1C1OC(CO)C(O)C1O (stereo unspecified) | 4.85% | 14.6% | 8.95% | 6.75% | 6.85% | 8.5%
CC(=O)NC(C(=O)Nc1ccccc1)=C(C)C | -7.45% | -7.9% | -11.8% | -11.5% | 5.25% | 0.8%
Clc1ccc(-c2nnc(-c3ccccc3)o2)cc1Cl | -8.4% | -24.8% | -0.4% | 16% | -18.9% | -6.5%
c1csc(CNc2cccc3ccccc23)c1 | 54.5% | 25% | 31.6% | -22.1% | 13.6% | 28%
CCC1(O)CCCCC1 | -16.4% | -23.4% | -30.1% | -37.9% | -18.6% | -21.7%
CCCCCN1C(=O)N=NC1=S | 4.65% | 8.15% | 19.2% | 2.7% | -13.8% | -2.5%
CCCN1C(=O)c2cc(=O)n(Cc3ccccc3)c(O)c2C1C (stereo unspecified) | 6.95% | 33% | 4.7% | 8.4% | -9.45% | 13.8%
Cc1nc(N)nc(C)c1N=Nc1ccc(Cl)cc1Cl | -0.75% | 6.8% | 0.5% | -7.3% | -5.25% | 9.6%
O=[N+]([O-])c1ccc(/C=C/c2cc(-c3ccccc3)nc3ccc4ccccc4c23)cc1 | -11.1% | 5.1% | 9.9% | 3.2% | -11.9% | 4.5%
